# According to article PMC7862700, “An all-to-all approach to the identification of sequence-specific readers for epigenetic DNA modifications on cytosine”:
# Columns and labels:
# Assay in all cases: DAPPL (digital affinity profiling via proximity ligation, sequencing); 10 mM Tris-HCl pH 7.5, 50 mM NaCl, 1 mM DTT, 4% glycerol, room temperature, 30 min; GST-TFs on glutathione beads, 16-mer random dsDNA library, 0.1% formaldehyde crosslink after washing; high values mean tight binding
# Conditions in all cases: protein: recombinant; tags: N-terminal GST; dsDNA, one strand shown
# [1] = molecular target: T1, ELK1 (Homo sapiens, UniProt P19419 1-428)
# T1 sequence: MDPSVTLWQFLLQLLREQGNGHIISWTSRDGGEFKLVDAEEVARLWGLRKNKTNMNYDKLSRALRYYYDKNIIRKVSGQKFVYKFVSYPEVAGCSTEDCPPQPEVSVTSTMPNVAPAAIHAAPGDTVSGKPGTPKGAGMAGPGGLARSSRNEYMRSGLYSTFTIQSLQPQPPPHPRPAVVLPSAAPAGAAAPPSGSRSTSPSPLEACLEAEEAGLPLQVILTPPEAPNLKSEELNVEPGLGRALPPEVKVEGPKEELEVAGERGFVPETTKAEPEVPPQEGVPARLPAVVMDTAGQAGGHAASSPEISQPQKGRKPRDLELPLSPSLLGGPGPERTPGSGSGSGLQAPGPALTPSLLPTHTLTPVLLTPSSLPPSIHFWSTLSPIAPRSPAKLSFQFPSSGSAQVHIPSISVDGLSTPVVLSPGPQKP
# Summary of the method: (§1)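 Binding signal is each hexamer's read frequency for a factor divided by its frequency in the tag-only sample. The factors were GST-fused human transcription factors from yeast, captured on glutathione beads, DNA-barcoded and pooled with that sample. Pools were incubated with 200 nmole of a random double-stranded 16-mer DNA library in Tris/NaCl/DTT/glycerol buffer at room temperature for 30 min, then washed, crosslinked with 0.1% formaldehyde, proximity-ligated with BsaI/T4 ligase (1 h, 37 °C), PCR-amplified and sequenced on an Illumina NextSeq500.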
# [2] = molecular target: T2, GABPA (Homo sapiens, UniProt Q06546 1-454)
# T2 sequence: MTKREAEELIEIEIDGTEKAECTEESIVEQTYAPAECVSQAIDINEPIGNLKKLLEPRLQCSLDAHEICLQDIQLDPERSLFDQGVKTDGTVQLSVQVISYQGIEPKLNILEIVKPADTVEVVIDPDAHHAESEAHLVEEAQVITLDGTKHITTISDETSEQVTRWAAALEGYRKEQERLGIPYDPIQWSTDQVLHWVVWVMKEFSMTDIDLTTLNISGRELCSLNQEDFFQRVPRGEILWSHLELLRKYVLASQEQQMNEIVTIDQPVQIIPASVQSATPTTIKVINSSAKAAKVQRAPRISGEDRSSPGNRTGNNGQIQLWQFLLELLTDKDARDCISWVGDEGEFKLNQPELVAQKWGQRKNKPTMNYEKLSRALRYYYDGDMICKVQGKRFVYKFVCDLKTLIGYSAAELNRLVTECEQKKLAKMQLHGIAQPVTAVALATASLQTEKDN
# Summary of the method: as §1
# [3] = molecular target: ELF1 (Homo sapiens, UniProt P32519 1-619)
# Chain of ELF1 (P32519 whole entry): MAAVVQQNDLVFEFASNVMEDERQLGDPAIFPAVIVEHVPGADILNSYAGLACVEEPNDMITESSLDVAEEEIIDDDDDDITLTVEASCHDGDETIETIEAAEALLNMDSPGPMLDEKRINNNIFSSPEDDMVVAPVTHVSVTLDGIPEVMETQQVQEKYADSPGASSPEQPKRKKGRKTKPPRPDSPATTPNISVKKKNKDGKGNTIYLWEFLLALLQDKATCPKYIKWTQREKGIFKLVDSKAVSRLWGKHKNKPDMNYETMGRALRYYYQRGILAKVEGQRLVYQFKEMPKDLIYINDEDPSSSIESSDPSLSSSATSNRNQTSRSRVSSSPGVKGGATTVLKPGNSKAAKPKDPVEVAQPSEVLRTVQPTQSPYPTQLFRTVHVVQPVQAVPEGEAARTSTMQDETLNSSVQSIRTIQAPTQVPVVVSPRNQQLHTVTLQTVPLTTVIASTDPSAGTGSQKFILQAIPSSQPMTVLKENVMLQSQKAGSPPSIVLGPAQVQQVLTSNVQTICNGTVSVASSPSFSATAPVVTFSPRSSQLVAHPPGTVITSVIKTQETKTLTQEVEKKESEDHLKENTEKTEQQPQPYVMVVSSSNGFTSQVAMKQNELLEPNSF
# Summary of the method: as §1
# [4] = molecular target: SPIB (Homo sapiens, UniProt Q01892 1-262)
# Chain of SPIB (Q01892 whole entry): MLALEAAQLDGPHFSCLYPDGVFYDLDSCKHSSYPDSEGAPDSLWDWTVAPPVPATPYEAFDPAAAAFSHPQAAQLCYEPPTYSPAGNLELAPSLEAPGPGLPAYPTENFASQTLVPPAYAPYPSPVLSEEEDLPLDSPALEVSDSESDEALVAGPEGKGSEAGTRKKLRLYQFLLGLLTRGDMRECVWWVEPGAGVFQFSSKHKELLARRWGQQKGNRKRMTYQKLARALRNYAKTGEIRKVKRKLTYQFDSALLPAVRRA
# Summary of the method: as §1
# [5] = molecular target: T3, ELK3 (Homo sapiens, UniProt P41970 1-407)
# T3 sequence: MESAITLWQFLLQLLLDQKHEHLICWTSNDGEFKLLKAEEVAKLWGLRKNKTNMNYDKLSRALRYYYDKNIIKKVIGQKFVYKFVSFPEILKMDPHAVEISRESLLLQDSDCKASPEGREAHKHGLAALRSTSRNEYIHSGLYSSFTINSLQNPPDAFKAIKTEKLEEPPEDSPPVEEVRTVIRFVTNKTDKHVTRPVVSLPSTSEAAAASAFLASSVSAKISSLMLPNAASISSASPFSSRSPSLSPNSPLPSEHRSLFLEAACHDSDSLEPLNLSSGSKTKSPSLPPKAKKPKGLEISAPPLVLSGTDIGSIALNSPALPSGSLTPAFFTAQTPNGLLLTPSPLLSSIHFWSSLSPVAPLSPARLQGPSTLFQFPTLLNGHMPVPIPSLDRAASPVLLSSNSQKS
# Summary of the method: as §1
# [6] = molecular target: T4, SPIC (Homo sapiens, UniProt Q8N5J4 1-248)
# T4 sequence: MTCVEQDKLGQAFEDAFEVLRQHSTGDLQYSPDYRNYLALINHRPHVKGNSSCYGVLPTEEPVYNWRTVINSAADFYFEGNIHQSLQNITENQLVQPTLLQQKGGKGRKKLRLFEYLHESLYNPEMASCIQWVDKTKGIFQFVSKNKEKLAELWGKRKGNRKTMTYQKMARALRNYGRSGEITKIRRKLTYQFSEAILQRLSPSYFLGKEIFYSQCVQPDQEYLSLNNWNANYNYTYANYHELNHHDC
# Summary of the method: as §1
# [7] = molecular target: T5, ELK4 (Homo sapiens, UniProt P28324-2 1-405)
# T5 sequence: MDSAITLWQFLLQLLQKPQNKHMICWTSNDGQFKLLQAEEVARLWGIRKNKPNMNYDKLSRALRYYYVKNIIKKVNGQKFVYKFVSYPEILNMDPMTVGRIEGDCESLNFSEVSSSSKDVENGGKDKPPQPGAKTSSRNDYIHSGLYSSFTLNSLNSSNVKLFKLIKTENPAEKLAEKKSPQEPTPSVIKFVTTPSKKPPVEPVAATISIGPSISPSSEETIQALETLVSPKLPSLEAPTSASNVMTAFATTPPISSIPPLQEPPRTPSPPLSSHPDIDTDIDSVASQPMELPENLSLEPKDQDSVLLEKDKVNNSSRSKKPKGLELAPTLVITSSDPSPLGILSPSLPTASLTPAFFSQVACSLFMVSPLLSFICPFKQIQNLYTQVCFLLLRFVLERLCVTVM
# Summary of the method: as §1
# [8] = molecular target: T6, ERF (Homo sapiens, UniProt P50548 1-548)
# T6 sequence: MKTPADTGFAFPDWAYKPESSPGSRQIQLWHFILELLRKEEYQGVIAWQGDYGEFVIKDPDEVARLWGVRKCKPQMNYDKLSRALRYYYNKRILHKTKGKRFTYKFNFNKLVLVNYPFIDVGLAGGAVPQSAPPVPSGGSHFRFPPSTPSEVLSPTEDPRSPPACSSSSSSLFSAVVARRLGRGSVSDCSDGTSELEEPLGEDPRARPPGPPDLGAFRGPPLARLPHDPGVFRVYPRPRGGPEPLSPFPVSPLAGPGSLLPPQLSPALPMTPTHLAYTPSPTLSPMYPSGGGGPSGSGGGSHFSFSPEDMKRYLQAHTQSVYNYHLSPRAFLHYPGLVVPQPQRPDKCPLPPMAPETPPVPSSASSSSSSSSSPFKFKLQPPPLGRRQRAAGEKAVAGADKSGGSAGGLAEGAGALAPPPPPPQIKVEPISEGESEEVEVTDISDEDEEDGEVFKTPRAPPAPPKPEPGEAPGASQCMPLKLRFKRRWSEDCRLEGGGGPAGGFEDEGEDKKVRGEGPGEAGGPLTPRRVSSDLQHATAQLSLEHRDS
# Summary of the method: as §1
# [9] = molecular target: T7, ETV3L (Homo sapiens, UniProt Q6ZN32 1-361)
# T7 sequence: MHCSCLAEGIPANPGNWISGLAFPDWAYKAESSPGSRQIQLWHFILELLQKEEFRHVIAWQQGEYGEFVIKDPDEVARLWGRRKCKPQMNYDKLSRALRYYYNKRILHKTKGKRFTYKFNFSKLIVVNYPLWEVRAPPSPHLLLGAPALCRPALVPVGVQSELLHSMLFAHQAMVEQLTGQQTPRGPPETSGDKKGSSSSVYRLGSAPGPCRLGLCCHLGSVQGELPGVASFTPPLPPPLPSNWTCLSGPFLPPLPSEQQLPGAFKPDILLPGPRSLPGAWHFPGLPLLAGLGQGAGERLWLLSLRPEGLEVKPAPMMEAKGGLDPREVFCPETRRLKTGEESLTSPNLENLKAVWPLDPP
# Summary of the method: as §1
# [10] = molecular target: T8, ETS2 (Homo sapiens, UniProt P15036 1-469)
# T8 sequence: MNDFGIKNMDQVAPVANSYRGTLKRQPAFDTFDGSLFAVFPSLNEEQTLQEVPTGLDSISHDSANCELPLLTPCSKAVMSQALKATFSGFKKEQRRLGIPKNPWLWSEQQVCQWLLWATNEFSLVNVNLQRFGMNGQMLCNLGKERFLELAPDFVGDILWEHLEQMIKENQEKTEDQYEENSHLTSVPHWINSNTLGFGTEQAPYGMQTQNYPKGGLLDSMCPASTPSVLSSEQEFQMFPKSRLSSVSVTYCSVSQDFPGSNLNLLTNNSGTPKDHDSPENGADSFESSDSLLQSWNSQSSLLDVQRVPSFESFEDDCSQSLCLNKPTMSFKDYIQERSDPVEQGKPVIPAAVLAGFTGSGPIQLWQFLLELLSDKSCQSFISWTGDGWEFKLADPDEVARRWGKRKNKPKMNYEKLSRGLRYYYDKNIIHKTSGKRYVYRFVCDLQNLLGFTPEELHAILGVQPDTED
# Summary of the method: as §1
# [11] = molecular target: T9, SPDEF (Homo sapiens, UniProt O95238 1-335)
# T9 sequence: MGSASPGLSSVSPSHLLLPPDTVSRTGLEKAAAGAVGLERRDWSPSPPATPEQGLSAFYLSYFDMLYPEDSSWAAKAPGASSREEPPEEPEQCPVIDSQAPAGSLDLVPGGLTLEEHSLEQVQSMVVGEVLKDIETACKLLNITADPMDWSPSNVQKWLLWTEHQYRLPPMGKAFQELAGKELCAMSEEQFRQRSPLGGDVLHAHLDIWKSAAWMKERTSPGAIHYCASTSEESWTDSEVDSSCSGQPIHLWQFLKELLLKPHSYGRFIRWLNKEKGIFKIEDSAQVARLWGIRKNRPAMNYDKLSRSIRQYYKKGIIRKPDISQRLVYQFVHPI
# Summary of the method: as §1
# [12] = molecular target: T10, ERG (Homo sapiens, UniProt P11308 1-479)
# T10 sequence: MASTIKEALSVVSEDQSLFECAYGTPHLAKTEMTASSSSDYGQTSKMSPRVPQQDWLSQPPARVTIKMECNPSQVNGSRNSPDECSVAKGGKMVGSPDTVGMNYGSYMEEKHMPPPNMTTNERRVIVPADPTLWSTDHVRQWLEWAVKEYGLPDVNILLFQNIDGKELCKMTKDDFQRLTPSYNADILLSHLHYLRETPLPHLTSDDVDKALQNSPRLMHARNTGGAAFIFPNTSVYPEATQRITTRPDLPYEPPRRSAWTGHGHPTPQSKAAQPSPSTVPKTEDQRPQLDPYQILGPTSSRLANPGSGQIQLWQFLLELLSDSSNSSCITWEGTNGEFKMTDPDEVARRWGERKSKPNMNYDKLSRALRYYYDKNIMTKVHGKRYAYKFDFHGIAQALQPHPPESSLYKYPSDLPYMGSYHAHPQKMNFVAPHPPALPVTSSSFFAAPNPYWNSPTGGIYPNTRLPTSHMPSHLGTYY
# Summary of the method: as §1
# [13] = molecular target: ELF4 (Homo sapiens, UniProt Q99607 1-663)
# Chain of ELF4 (Q99607 whole entry): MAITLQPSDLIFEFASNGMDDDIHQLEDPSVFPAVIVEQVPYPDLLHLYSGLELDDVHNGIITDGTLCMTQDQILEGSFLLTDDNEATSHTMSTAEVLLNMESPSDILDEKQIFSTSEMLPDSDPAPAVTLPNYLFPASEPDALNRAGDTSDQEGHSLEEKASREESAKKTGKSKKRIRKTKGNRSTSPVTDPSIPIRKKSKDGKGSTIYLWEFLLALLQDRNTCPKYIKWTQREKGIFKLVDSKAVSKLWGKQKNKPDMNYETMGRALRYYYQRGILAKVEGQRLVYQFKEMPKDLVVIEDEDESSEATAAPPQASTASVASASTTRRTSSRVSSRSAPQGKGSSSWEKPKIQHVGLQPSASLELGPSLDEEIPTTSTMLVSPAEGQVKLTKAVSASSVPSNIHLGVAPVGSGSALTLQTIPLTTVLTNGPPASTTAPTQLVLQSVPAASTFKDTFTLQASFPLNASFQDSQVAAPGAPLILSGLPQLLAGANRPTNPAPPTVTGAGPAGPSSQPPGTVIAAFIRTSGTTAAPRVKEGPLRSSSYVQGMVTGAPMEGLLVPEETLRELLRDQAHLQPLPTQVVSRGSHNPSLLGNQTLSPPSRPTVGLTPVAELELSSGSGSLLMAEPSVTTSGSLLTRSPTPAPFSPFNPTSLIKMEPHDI
# Summary of the method: as §1
# [14] = molecular target: T11, ETV2 (Homo sapiens, UniProt O00321 1-342)
# T11 sequence: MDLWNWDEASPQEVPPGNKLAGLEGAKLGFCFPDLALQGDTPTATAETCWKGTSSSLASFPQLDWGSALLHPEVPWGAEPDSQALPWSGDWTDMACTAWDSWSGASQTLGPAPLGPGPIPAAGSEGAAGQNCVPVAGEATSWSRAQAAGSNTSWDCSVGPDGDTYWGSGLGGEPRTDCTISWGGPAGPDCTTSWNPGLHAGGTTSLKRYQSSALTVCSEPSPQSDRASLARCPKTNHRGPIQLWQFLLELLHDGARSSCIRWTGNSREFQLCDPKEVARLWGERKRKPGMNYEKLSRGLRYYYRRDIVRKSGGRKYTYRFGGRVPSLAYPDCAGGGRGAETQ
# Summary of the method: as §1
# [15] = molecular target: ETV1 (Homo sapiens, UniProt P50549 1-477)
# Chain of ETV1 (P50549 whole entry): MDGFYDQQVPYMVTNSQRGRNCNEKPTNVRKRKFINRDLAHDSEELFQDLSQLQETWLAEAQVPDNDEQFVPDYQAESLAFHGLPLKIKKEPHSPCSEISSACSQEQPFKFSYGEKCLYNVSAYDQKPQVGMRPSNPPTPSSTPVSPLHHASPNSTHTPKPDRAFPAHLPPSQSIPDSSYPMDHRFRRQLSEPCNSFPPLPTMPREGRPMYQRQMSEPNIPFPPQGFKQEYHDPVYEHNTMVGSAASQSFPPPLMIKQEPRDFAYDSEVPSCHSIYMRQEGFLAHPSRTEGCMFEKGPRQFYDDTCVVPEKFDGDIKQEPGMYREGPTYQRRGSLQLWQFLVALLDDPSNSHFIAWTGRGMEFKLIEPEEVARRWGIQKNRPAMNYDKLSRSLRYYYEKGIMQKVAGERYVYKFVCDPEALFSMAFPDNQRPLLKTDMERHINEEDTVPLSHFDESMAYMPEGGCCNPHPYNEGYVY
# Summary of the method: as §1
# [16] = molecular target: T12, ETV3 (Homo sapiens, UniProt P41162-2 1-143)
# T12 sequence: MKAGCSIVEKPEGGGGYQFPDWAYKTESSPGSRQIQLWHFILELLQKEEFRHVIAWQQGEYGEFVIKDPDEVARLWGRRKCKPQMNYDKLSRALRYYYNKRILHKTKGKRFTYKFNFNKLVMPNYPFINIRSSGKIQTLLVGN
# Summary of the method: as §1
sequence,measurement,setting,value
GTATTG,binding signal,[1],"1.01 fold enrichment (6-mer frequency, TF over GST control)"
same,binding signal,[2],"1.04 fold enrichment (6-mer frequency, TF over GST control)"
same,binding signal,[3],"1.04 fold enrichment (6-mer frequency, TF over GST control)"
same,binding signal,[4],"1.1 fold enrichment (6-mer frequency, TF over GST control)"
same,binding signal,[5],"1.08 fold enrichment (6-mer frequency, TF over GST control)"
same,binding signal,[6],"1.11 fold enrichment (6-mer frequency, TF over GST control)"
same,binding signal,[7],"1.05 fold enrichment (6-mer frequency, TF over GST control)"
same,binding signal,[8],"1 fold enrichment (6-mer frequency, TF over GST control)"
same,binding signal,[9],"1.01 fold enrichment (6-mer frequency, TF over GST control)"
same,binding signal,[10],"1 fold enrichment (6-mer frequency, TF over GST control)"
same,binding signal,[11],"1 fold enrichment (6-mer frequency, TF over GST control)"
GACTCG,binding signal,[6],"1.02 fold enrichment (6-mer frequency, TF over GST control)"
CCTAGG,binding signal,[2],"1.04 fold enrichment (6-mer frequency, TF over GST control)"
same,binding signal,[12],"1 fold enrichment (6-mer frequency, TF over GST control)"
same,binding signal,[3],"1.07 fold enrichment (6-mer frequency, TF over GST control)"
same,binding signal,[6],"1.1 fold enrichment (6-mer frequency, TF over GST control)"
same,binding signal,[13],"1.07 fold enrichment (6-mer frequency, TF over GST control)"
same,binding signal,[7],"1.04 fold enrichment (6-mer frequency, TF over GST control)"
same,binding signal,[14],"1.03 fold enrichment (6-mer frequency, TF over GST control)"
same,binding signal,[15],"1.02 fold enrichment (6-mer frequency, TF over GST control)"
same,binding signal,[9],"1.03 fold enrichment (6-mer frequency, TF over GST control)"
same,binding signal,[11],"1.02 fold enrichment (6-mer frequency, TF over GST control)"
same,binding signal,[16],"1.1 fold enrichment (6-mer frequency, TF over GST control)"
